The record followed here is ChEMBL document CHEMBL3988442, “University of Dundee, Small-Polar-MMV Screening Library” (2021).

The whole screen tested about 53,000 compounds, of which about 900 (1.7%) showed an effect of 50% or more. The full list was thinned out, with strong results kept by preference.

The experiment relates to Mycobacterium tuberculosis. Nature of the experiment: Cornell - Phenotypic assay to identify agents that inhibit growth of Mycobacterium tuberculosis. It counts as functional. Also noted: scale not given: direction of the effect not stated beside the values. To be noted: 10 mM as filed; unlikely as a test dose.
Take `CCc1noc(C(C)N2CCc3c(ncn3C3CC3)C2)n1` (stereo not drawn): the “Percent Effect” value was determined as -20.08%.

As to `CCNc1cc2c(nn1)CCN(C(=O)C1Cc3ccccc3S1)C2` (stereo not drawn), the “Percent Effect” value is 12.56%.

On to `CN(CC(=O)NC(Cc1ccsc1)c1cccnc1)Cc1ccccn1.Cl` (stereo not drawn), for which the “Percent Effect” value is reported as -48.97%.

As for `O=C(Nc1cnn(-c2ccccc2Cl)c1)N[C@@H]1C=C[C@H](CO)C1`, the “Percent Effect” value is 52.75%.

Regarding `Cc1cc(NCCNS(C)(=O)=O)nc2cc3c(cc12)CCC3`, the “Percent Effect” value came out at -25.91%.

`O[C@@H]1C[C@H]2CN(Cc3ccccc3Cl)[C@H](Cc3ccccc3)CN2C1`: the “Percent Effect” value is 13.61%.

Regarding `Cc1noc(C)c1-c1cc(CCC2CN(C(=O)C(C)C)CCO2)ncn1` (stereo not drawn), the “Percent Effect” value was 37.61%.

`CCn1cc2c(n1)C(COC)CN(C(=O)c1ccccn1)C2` (stereo not drawn): the “Percent Effect” value is given as 22.8%.

Take `CCN1CCN(c2ccc(NC(=O)CC(C)C)c(C)c2)CC1`: the “Percent Effect” value is reported as -22.64%.

`Cn1ncc2c1CN(Cc1ccc(F)cc1)CC2COCC1CC1.O=C(O)C(F)(F)F.O=C(O)C(F)(F)F` (stereo not drawn): the “Percent Effect” value is -21.09%.

Take `Cc1cc(C(F)F)nn1C(C)C(=O)NCc1nccn1C` (stereo not drawn): the “Percent Effect” value amounted to -1.635%.

Regarding `CC(C)NC1CCN(CCc2ccc3c(c2)CCO3)CC1`, the “Percent Effect” value came to 56.74%.

Take `O=C(c1cc(C2CCCCC2)no1)N1C[C@H]2C[C@H](O)C[C@H]2C1`: the “Percent Effect” value is 24.89%.

Regarding `COc1ccccc1-c1nnc2n1NC(N)=C(C#N)S2`, the “Percent Effect” value is listed as 6.444%.

For the molecule `CCN(C(=O)CCc1ccc2[nH]ccc2c1)C1CC(=O)NC1=O` (stereo not drawn), the “Percent Effect” value was 14.54%.

As for `O=C(N1CCOCC1)n1cnc2ccccc21`, the “Percent Effect” value is 14.08%.

On to `NC(=O)C1CCN(C(=O)NC2CCc3cc(F)ccc32)CC1` (stereo not drawn), for which the “Percent Effect” value is -2.777%.

Regarding `CC(C)C(=O)N1CCC(c2nc3ccccn3c2NC(C)(C)C)CC1`, the “Percent Effect” value is 44.44%.

For `CCC1CN(CCNS(C)(=O)=O)c2ccccc2O1` (stereo not drawn), the “Percent Effect” value amounted to 23.74%.

For the molecule `O=C(Nc1ccccn1)c1csc(NC2CCCC2)n1`, the “Percent Effect” value is 105.8%.

Turning to `Cc1nc2ccc(C(=O)N3C[C@@H](O)[C@H](N4CCCC4)C3)cc2[nH]1`, the “Percent Effect” value turned out to be 1.956%.

Consider `Cc1cncc(C2CCN(Cc3cnc(C)nc3)CC2)n1`, for which the “Percent Effect” value was found to be 56.88%.

As for `O=C(Nc1cccc(CN2CCC(CO)CC2)c1)c1cc(Cl)c[nH]1`, the “Percent Effect” value amounted to -16.48%.

Turning to `CC(=O)N1CCC(c2ncc(C(=O)Nc3ccc(F)cc3)c(C)n2)CC1`, the “Percent Effect” value came out at 4.765%.

Take `CCOCC1CN(Cc2ccc(OC)cc2)Cc2nn(C)cc21.O=C(O)C(F)(F)F` (stereo not drawn): the “Percent Effect” value is -10.16%.

For `CC(C)c1cc(NC(=O)c2ccc(NC3CC3)nc2)[nH]n1`, the “Percent Effect” value is -6.556%.

As to `Cc1ccc(N2CCN(c3ccccc3C)CC2C)nn1` (stereo not drawn), the “Percent Effect” value is 29.54%.

Regarding `Cc1nc2c(c(NCc3ccc(-c4ccccn4)s3)n1)CCNCC2`, the “Percent Effect” value is recorded as 10.6%.

For the molecule `CCCN1CCC(Cc2noc(-c3cccnc3OC)n2)CC1`, the “Percent Effect” value came out at 20.11%.

Turning to `Cc1nc(N[C@H]2COC[C@@H]2N2CCCC2)c2cnn(C)c2n1`, the “Percent Effect” value is 2.791%.

Take `Cl.c1ccc(CCNc2cccc(C3CCCNC3)n2)cc1` (stereo not drawn): the “Percent Effect” value is listed as 12.44%.

As for `O=C(O)C(F)(F)F.O=C(O)C(F)(F)F.c1csc(CN2CCC3(CC2)CCN(CC2CC2)CC3)n1`, the “Percent Effect” value was found to be -43.47%.

Take `CCn1nc(C)c(CNC(=O)c2cn(CC3CCCO3)nn2)c1C` (stereo not drawn): the “Percent Effect” value stood at -30.41%.

As for `O=C1CC(c2ccccc2C(F)(F)F)c2sc(N3CCOCC3)nc2N1` (stereo not drawn), the “Percent Effect” value was 43.16%.

`CC(C)c1nc(CNc2ccc(N3CCC(CO)CC3)cn2)cs1`: the “Percent Effect” value came out at 20.33%.

As to `COc1ccc(-n2ccc(CNCc3ccc(OC)c(O)c3)n2)cc1`, the “Percent Effect” value is given as 31.15%.

For the molecule `Cc1cc(C(N)=O)ccc1NC(=O)c1nc(N2CCCC2)ncc1Cl`, the “Percent Effect” value was determined as 105.8%.

Consider `CN(CCCc1cnn(C)c1)Cc1cc2n(n1)CCCNC2`, for which the “Percent Effect” value is on record as 18.02%.

As for `O=S(=O)(N1CCCCCC1)N1CCN(Cc2ccc(F)cc2Br)CC1`, the “Percent Effect” value was 10.21%.

As to `CCOC(=O)C(C)NC(=O)CCSc1ccc(F)cc1` (stereo not drawn), the “Percent Effect” value turned out to be 72.72%.

On to `CCNC(c1cccnc1)c1ccc(F)c(C)c1` (stereo not drawn), for which the “Percent Effect” value is -53.96%.

Consider `O=C(CCn1ccc(=O)[nH]c1=O)N1CCC(Oc2ncccc2Cl)CC1`, for which the “Percent Effect” value was 20.85%.

As for `NC(=O)CN1CCC2(CC1)C[C@@H](O)[C@H](c1ccccc1)NC2=O`, the “Percent Effect” value is on record as -49.18%.

For `Cn1cnnc1SCc1cc2c(cc1Cl)OCO2`, the “Percent Effect” value came to 23.01%.

In the case of `CCNC(=O)c1cc2n(n1)CCCO2`, the “Percent Effect” value is -8.867%.

As for `COC(=O)Cc1cn2cc(C(F)(F)F)ccc2n1`, the “Percent Effect” value is reported as -22.96%.

With `COc1ccc(CN2CCC3(CC2)CCN(CC2CC2)C3=O)cc1.O=C(O)C(F)(F)F`, the “Percent Effect” value was 6.492%.

Regarding `Fc1cccc(CN2CCC(c3noc(-c4ccncc4)n3)CC2)c1F`, the “Percent Effect” value is reported as 8.868%.

With `Cc1cnn(CC2CN(c3ncnc4ccccc34)CCO2)c1` (stereo not drawn), the “Percent Effect” value is 29.19%.

As to `Cc1ccccc1NC1CCN(C(=O)CCc2ccco2)CC1`, the “Percent Effect” value came to 50.28%.

`CC(C)Nc1nc(N2CCCC2)nc2c1CN(C(C)C)CC2`: the “Percent Effect” value worked out at 61.73%.

Consider `COc1ccc(Cl)cc1CCNC(=O)NCc1noc(C)n1`, for which the “Percent Effect” value worked out at 15.04%.

As to `CN(C)C(=O)Cc1ccccc1NCc1cc(C#N)ccc1F`, the “Percent Effect” value is listed as 3.977%.

With `CCn1nc(C)c(CNC(=O)c2nnc3ccc(OC)cc3n2)c1C`, the “Percent Effect” value is reported as -22.43%.

On to `CC(C)C(=O)Nc1cccc(OCC(=O)NCc2ccccc2F)c1`, for which the “Percent Effect” value is 6.908%.

On to `COc1nn(C)c2c1CCCN(C(=O)c1cc[nH]n1)C2`, for which the “Percent Effect” value is reported as 12.29%.

Consider `CN1CCC(Cc2cc(N(C)C)ncn2)C1` (stereo not drawn), for which the “Percent Effect” value is given as 2.45%.

For `COCCCNC(=O)C(C)n1nc(-c2ccco2)cc(N)c1=O` (stereo not drawn), the “Percent Effect” value is listed as 37.24%.

In the case of `NC(=O)CN1CCC(c2csc(Nc3cnccn3)n2)CC1`, the “Percent Effect” value was 53.63%.

As for `Fc1cccc(-c2cccc(N3CCC(NC4CCCOC4)CC3)c2)c1` (stereo not drawn), the “Percent Effect” value amounted to 23.21%.

As for `O=C(NCCCOCC1CCCO1)c1cccnc1N1CCCC1` (stereo not drawn), the “Percent Effect” value is given as 105.2%.

On to `Cc1csc(CNc2cccc(OCCN3CCCC3)c2)n1`, for which the “Percent Effect” value is 34.79%.

Turning to `Cc1nc(Nc2cnccn2)cc(C2CCN(c3ncccn3)C2)n1` (stereo not drawn), the “Percent Effect” value is -14.64%.
